# The list shows a part of the results. Active and inactive are the calls of the source.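 Rule for the calls: active = potency below 100 µM; inconclusive = dose-dependent response but potency above 100 µM; inactive = the rest.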
# Molecular target: 4'-phosphopantetheinyl transferase ffp (Bacillus subtilis) (UniProt Q9F4F7)
# Experiment: Gel-Based Assay for Inhibitors of Bacillus subtilis Sfp phosphopantetheinyl transferase (PPTase)
# Details: purified Sfp, gel-based phosphopantetheinylation read-out
# From the text: The covalent attachment of a phosphopantetheinyl (4'-PP) arm to a variety of synthases and other proteins is a key posttranslational protein modification. The 4'-PP is installed on the proteins post-translationally from coenzyme A (CoA) on a conserved serine residue by action of phosphopantetheinyl transferase (PPTase) enzymes. Phosphopantetheinylation is essential for synthase activity, and removal of the PPTase gene precludes natural product synthesis in microorganisms, or in the case of fatty acid biosynthesis, renders the organism unviable. PPTase enzymes belong to a distinct structural superfamily. Within bacteria, these enzymes are grouped into two classes based upon primary structure, the AcpS-Type and Sfp-Type PPTases. […]
# In this assay, compounds were evaluated by monitoring of fluorescence transfer to whole carrier protein substrates via polyacrylamide gel electrophoresis. […]
# A DMSO solution of confirmed hits (0.5 microL) was added to a 1.33X enzyme solution (15 microL, containing 26.6 nM Sfp, 66 mM HEPES, 13.3 mM MgCl2, 0.0133% NP-40, 0.133% BSA, pH 7.6). […] Following the run, gels were imaged with a Chemi-Doc Plus imager (Bio-Rad, Hercules, CA) and band intensity quantified using the ImageJ software package. […]
# Chain of 4'-phosphopantetheinyl transferase ffp (Bacillus subtilis) (Q9F4F7 whole entry, looked up): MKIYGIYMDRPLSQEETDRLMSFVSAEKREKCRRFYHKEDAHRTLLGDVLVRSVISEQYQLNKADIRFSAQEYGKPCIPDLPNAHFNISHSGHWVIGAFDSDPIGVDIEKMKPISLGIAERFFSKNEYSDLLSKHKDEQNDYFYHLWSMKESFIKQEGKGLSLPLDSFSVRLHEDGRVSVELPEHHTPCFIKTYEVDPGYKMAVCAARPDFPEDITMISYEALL
row,Structure (SMILES),outcome
1,Cc1nn2c(c1-c1ccccc1)N=C(c1ccco1)CC2c1ccccc1 (configuration not stated),inactive
2,CCCOC(=O)Nc1sc2c(c1C(=O)OCC)CCC2,inactive
